This is a sample that favours compounds with a hit; in the whole collection about 7.2% have one here.
Sm TGR inh – inhibitors of Schistosoma mansoni thioredoxin glutathione reductase; Q962Y6; purified TGR, DTNB reduction, TNB absorbance 405 nm; Potency, µM (series often up to 114 µM), for inactives: top-dose activity change, negative = inhibition, usual class: inhibitors; 360,000 compounds, 3% hits; AID 485364; note: nearly all actives have a fitted effect of over 60% in size
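Kinetic colorimetric format: TGR-catalysed, NADPH-driven DTNB reduction monitored via TNB absorbance. Enzyme dispensed at 20 nM; compound exposure 15 min at room temperature before reaction start.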
MARV entry inh – Marburg virus entry inhibition. Marburg virus pseudotyped entry inhibition, cell reporter. Potency, µM (doses to about 37.8 µM), without a hit: at the highest dose activity change, negative = inhibition, usual class: inhibitors. 300,000 compounds, 1.8% hits. AID 540276; calls by dose curve; tested in HEK293 cells
HCV inhibitor – HCV inhibition. 340,000 compounds, 3.4% hits. Huh7.5.1 HCVcc-Cre infection, luciferase reporter, 44 h. Potency, µM (top dose mostly 41.8 µM), without a hit: top-dose activity change, negative = inhibition, most hits filed as inhibitors
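Infectious HCV cell culture screen: compound-treated cells (1,000/well, pre-plated 4 h) are infected with HCVcc-Cre at roughly 0.5 moi and grown 44 h. Infection is quantified by luciferase signal after 15 min substrate incubation at room temperature.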
LASV entry inh – inhibitors of Lassa virus binding or cell entry; AID 540256; 300,000 compounds, 1.2% hits; Lassa virus pseudotype entry inhibition, cell reporter; Potency, µM (highest dose often 37.9 µM), for inactives: at the highest dose activity change, negative = inhibition, most hits filed as inhibitors; calls by dose curve; tested in HEK293 cells; note: nearly all actives have a fitted effect of over 50% in size
FMDV inh – foot and mouth disease virus antiviral activity; FMDV antiviral cell-based qHTS; Potency, µM (top dose mostly 57.9 µM), inactives show top-dose activity change, negative = inhibition, most hits filed as inhibitors; 410,000 compounds, 1.2% hits; AID 1159524; calls by dose curve; tested in HEK293T cells; note: read-out not given here; nearly all actives have a fitted effect of over 45% in size
RE007 growth inh – less growth of the S. pombe RE007 Vpr strain; S. pombe RE007 Vpr strain, BacTiter-Glo ATP luminescence, 24 h; Potency, µM (doses to about 92.2 µM), for inactives: at the highest dose activity change, negative = less growth, usual class: inhibitors; 360,000 compounds, 0.21% hits; AID 651644; active = well fitted falling curve with a large enough effect; inconclusive = small, poorly fitted or top-dose-only effect; inactive = no such curve, though single readings can be large or run the other way; note: nearly all actives have a fitted effect of over 50% in size
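Fission yeast strain RE007, carrying one chromosomally integrated HIV-1 vpr copy, was seeded at OD 0.01 in PMG+AL medium with 23 nL pinned compound. After 24 h at 30 °C and 99% humidity, viability was read by BacTiter-Glo luminescence.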
* hit, by the source's call; ? = inconclusive; nt = no result given; [ ] = dose if it differs, or a comment. Unless noted, calls come from the whole dose curve; as a rule, active = well fitted curve in the direction sought with a large enough effect; inconclusive = small, poorly fitted or top-dose-only effect, or another doubt; inactive = no such curve, though single readings can be large; an effect the other way counts as inactive or inconclusive. % is set by controls: 0 for no effect and ±100 for the full control effect; potency is the fitted concentration of half-maximal effect.

SMILES	Sm TGR inh	MARV entry inh	HCV inhibitor	LASV entry inh	FMDV inh	RE007 growth inh
CC(C)CC1c2[nH]c3ccccc3c2CCN1C(=O)c1cnccn1 (configuration not stated)	-31%	2.8µM*	-6%	?	29%	-4%
CC1Cc2cc(S(=O)(=O)NCCc3ccccc3)ccc2N1C(=O)C1CCC1 (configuration not stated)	4%	nt	nt	-21%[46.1 µM]	30%	nt
Cn1c(=O)c2c(SCc3ccccn3)nc(CC(C)(C)C)nc2n(C)c1=O	5%	nt	?	nt	?	-3%
CCN(CC)Cc1ccc(NC(=O)c2sc3cc(Cl)ccc3c2Cl)cc1	9%	?	?	?	?	28µM*
O=C(NC(=S)Nc1cccc2cc(O)ccc12)c1ccccc1Br	35µM*	-28%	nt	1%	-7%	2%
NNC(=O)c1cccc(COc2ccc(Br)cc2)c1	2%	?	-10%	?	-28%	1%
CCn1c(=O)c2cc(C(=O)Nc3cc(F)ccc3F)sc2c2ccccc21	0%	3%[46.1 µM]	nt	10%[46.1 µM]	-5%	nt
Cc1ccc(C)c(N2CCN(S(=O)(=O)c3c(C)noc3/C=C/N(C)C)CC2)c1	9%	13µM*	?	?	?	55%
CCOc1ccc(-c2nc(CSCC(=O)N3CCN(C(=O)c4ccco4)CC3)c(C)o2)cc1	89µM*	-4%	?	nt	0%	-15%
COC(=O)C1=C(C)NC(C)=C([N+](=O)[O-])[C@@H]1c1ccccc1C(F)(F)F	nt	nt	nt	nt	-11%	nt
CCCOc1ccc(/C=C2/C(=O)ON=C2C)cc1Cl	?	nt	18%	nt	0%	-14%
CC(C)(c1ccccc1)c1ccc(OCCn2cnc3ccccc3c2=O)cc1	4%	-7%	?	0%	?	0%
COc1cc2c(cc1OC)C(c1cc(Br)ccc1F)N(C(=O)CCl)CC2 (configuration not stated)	0.79µM*	-4%	?	nt	28µM*	nt
O=C(Nc1nc(-c2cccnc2)cs1)c1cccc([N+](=O)[O-])c1	-1%	20%[46.1 µM]	?	nt	0%	0%
O=C(NCCN1CCOCC1)c1cnn(-c2nccc(-c3ccccc3C(F)(F)F)n2)c1C1CC1	nt	nt	nt	nt	-1%	nt
COCCNc1nc2c(c(=O)n(C)c(=O)n2C)n1Cc1cccc(C)c1	-1%	?	10µM*	-29%	0%	4%
CCCOc1ccccc1C(=O)N1CCCCC1CCN1CCOCC1 (configuration not stated)	0%	1%[46.1 µM]	nt	-1%[46.1 µM]	-7%	nt
O=[N+]([O-])c1ccc(S(=O)(=O)Nc2nnc(C(F)(F)F)s2)cc1	14µM*	nt	11%	nt	12%	-12%
CCn1nnnc1NCc1ccc(OCc2ccc(F)cc2Cl)c(OC)c1	4%	10µM*	?	?	-25%	2%
CCc1ccc(N2C(=O)N(CC(=O)C(C)(C)C)c3ccccc3S2(=O)=O)cc1	-2%	nt	nt	29%[46.1 µM]	?	nt
N=C(N)SCc1cn(-c2ccccc2)nc1-c1ccc(Br)cc1	63%	?	?	?	20µM*	-26%
O=[N+]([O-])c1ccc(NCCCN2CCOCC2)c([N+](=O)[O-])c1	2%	?	1%	11%[46.1 µM]	-10%	-7%
CSc1cnc2c(=O)n(C)c(=O)[nH]c2n1	1%	6%	25%	2%	-18%	25%
COc1ccc(Br)cc1CNC(=O)CN1CCSc2ccccc21	-3%	nt	nt	?	0%	nt
CCC(C)C(=O)Nc1nc(C)c(-c2csc(Nc3cc(OC)ccc3OC)n2)s1 (configuration not stated)	4%	nt	?	nt	-30%	-8%
SMILES	Sm TGR inh	MARV entry inh	HCV inhibitor	LASV entry inh	FMDV inh	RE007 growth inh
Cc1ccc2nc(NC(=O)CCCc3nc4ccccc4s3)sc2c1	-31%	?	-2%	?	15%	-4%
Fc1ccc(NC(=S)Nc2ccc(Cl)cc2Cl)cc1	25µM*	-23%[46.1 µM]	?	-15%	25%	-9%
O=[N+]([O-])c1ccc(Cl)c(-c2ccc(/C=N/c3c(-c4ccco4)nc4ccccn34)o2)c1	-7%	?	-6%	6%	-29%	-7%
COc1ccc2oc3cc(C)[n+]([O-])c(-c4ccc(Br)cc4)c3c2c1	-5%	-28%	?	?	32µM*	22%
COc1ccc(CC(=O)Nc2cccc(-c3nnc(-c4cccc(C)c4)o3)c2)cc1OC	7%	?	6.3µM*	?	40µM*	9%
CCc1ccc(NC(=O)Cc2csc(COc3cccc(C)c3)n2)cc1	7%	1%[46.1 µM]	nt	-9%[46.1 µM]	-11%	nt
O=C(c1ccc(CS(=O)(=O)c2c(Cl)cccc2Cl)o1)N1CCN(c2ccccc2)CC1	-14%	?	nt	?	?	nt
O=C1N(Cc2ccccc2C(F)(F)F)c2ccccc2[C@@]12O[C@H](COc1ccccc1)CC1=C2CCC1	nt	-24%[14.2 µM]	nt	nt	nt	nt
CCN(CC)C(=O)C1CCN(c2cc(C)nc3c(-c4ccc(OC)c(OC)c4)c(C)nn23)CC1	1%	2%[46.1 µM]	nt	15%[46.1 µM]	-23%	nt
CN(C)CCNc1oc(COc2ccc(-c3ccccc3)cc2)nc1C#N	45µM*	?	10µM*	?	-26%	-7%
CN(C(=O)CSc1cn(CC(=O)N2CCCC2)c2ccccc12)c1ccccc1	5%	nt	nt	3%[46.1 µM]	3%	nt
CC(=O)Nc1ccc(S(=O)(=O)/N=C2\C(=O)c3ccccc3C([O-])=C2n2cc[n+](-c3ccccn3)c2)cc1	7.1µM*	nt	-5%	nt	8%	-23%
CCOC(=O)c1ccc(N2C(=O)c3[nH]nc(-c4ccc(C)cc4)c3C2c2cccc(F)c2)cc1 (configuration not stated)	-4%	?	nt	?	?	nt
c1ccc(C2=Nn3c(nnc3-c3cc(-c4ccccc4)n[nH]3)SC2)cc1	-1%	?	?	16µM*	?	5%
COc1ccc(COC(=O)NNC(=O)c2ccccc2Cl)cc1	8%	1%	-1%	4µM*	-11%	3%
O=C(Nc1ccc(S(=O)(=O)NCCc2ccccc2)cc1)c1ccncc1	-26%	nt	11µM*	nt	21%	-4%
CCOc1ccc(NS(=O)(=O)c2ccc(NC(=S)NC(=O)CC(C)C)cc2)cc1	-26%	-21%	11µM*	?	20%	-13%
CC(=O)N[C@H](Cc1c[nH]c2ccccc12)C(N)=O	nt	nt	nt	nt	-7%	nt
CCc1ccc(NC(=O)Cn2c(=O)n(CCCC(=O)NCc3ccccc3OC)c(=O)c3ccccc32)cc1	-4%	?	nt	7%[46.1 µM]	-2%	nt
Cc1ccccc1C(=O)OCc1cc(=O)n2c(C)csc2n1	-12%	nt	nt	0%[46.1 µM]	41%	nt
CC(=O)Nc1c(C)nn(-c2ccccc2)c1N1CCC(C(=O)NCc2ccccc2Cl)CC1	-3%	nt	nt	-19%[46.1 µM]	-5%	nt
[2H]c1c([2H])c([2H])c(C(=O)c2sc(N3CCCCCC3)nc2-c2ccccc2)c([2H])c1[2H]	6%	?	22µM*	-11%	?	5%
CCC(=NCCN1CCOCC1)c1c(O)n(-c2ccccc2C)c(=O)[nH]c1=O	28µM*	5%[46.1 µM]	0%	-5%	13%	2%
Cc1ccccc1Nc1nc(N)nc(CSc2ccc(F)cc2)n1	-8%	nt	-9%	nt	34%	5%
